Compounds without any hit were thinned out: in the full panel of roughly 83,000, 20% have a hit.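 The endpoint reported here, percent growth, reads 100 for growth as untreated, 0 for no net growth and -100 for all cells dead.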 Calls of active or inactive are those of the source. How the source made its calls: active means growth percent below 10; inactive means the rest.
Legend:
Assay in all cases: NCI-60 one-dose screen, 48 h (100 = growth as untreated, 0 = no growth, -100 = all killed)
Details in all cases: 10 µM unless noted
DU-145 prostate = tested on: DU-145 prostate
K-562 leukemia = tested on: K-562 leukemia
MALME-3M melanoma = tested on: MALME-3M melanoma
MDA-MB-231 breast = tested on: MDA-MB-231 breast
RXF 393 renal = tested on: RXF 393 renal
SF-268 CNS = tested on: SF-268 CNS
SF-295 CNS = tested on: SF-295 CNS
SF-539 CNS = tested on: SF-539 CNS
UACC-257 melanoma = tested on: UACC-257 melanoma
M14 melanoma = tested on: M14 melanoma
HCT-15 colon = tested on: HCT-15 colon
HT29 colon = tested on: HT29 colon
SNB-75 CNS = tested on: SNB-75 CNS
SNB-19 CNS = tested on: SNB-19 CNS
U251 CNS = tested on: U251 CNS
PC-3 prostate = tested on: PC-3 prostate
SK-MEL-5 melanoma = tested on: SK-MEL-5 melanoma
UACC-62 melanoma = tested on: UACC-62 melanoma
LOX IMVI melanoma = tested on: LOX IMVI melanoma
SK-MEL-28 melanoma = tested on: SK-MEL-28 melanoma

Measured: growth

Cc1nc2sc(C(=O)Nc3ccccc3)c(N)c2cc1C(=O)/C=C/c1ccccc1
inactive: K-562 leukemia 12% | MALME-3M melanoma 50.1% | SF-295 CNS 18.1% | UACC-257 melanoma 54.2% | M14 melanoma 11.1% | SK-MEL-5 melanoma 11.7% | SK-MEL-28 melanoma 30.9%
active: DU-145 prostate 1.91% | MDA-MB-231 breast -9.1% | RXF 393 renal -74.8% | SF-268 CNS 0.182% | SF-539 CNS -27% | HCT-15 colon -32.1% | HT29 colon -63.9% | SNB-75 CNS -14% | SNB-19 CNS -40.8% | U251 CNS -71.7% | PC-3 prostate 6.68% | UACC-62 melanoma 0.799% | LOX IMVI melanoma -80%

C=C1C(=O)O[C@H]2[C@H]1CC/C(COC(=O)NCCCCCCCCNC(=O)OC/C1=C/CC[C@@]3(C)O[C@H]3[C@H]3OC(=O)C(=C)[C@@H]3CC1)=C\CC[C@@]1(C)O[C@@H]21
active: DU-145 prostate -92.1% | K-562 leukemia -28.5% | MALME-3M melanoma -64.4% | MDA-MB-231 breast -79.1% | RXF 393 renal -83.6% | SF-268 CNS -66.8% | SF-295 CNS -21.7% | SF-539 CNS -88.5% | UACC-257 melanoma -55.1% | M14 melanoma -67.8% | HCT-15 colon -83.9% | HT29 colon -67.1% | SNB-75 CNS -19.8% | SNB-19 CNS 6.51% | U251 CNS -48.2% | PC-3 prostate -64.3% | SK-MEL-5 melanoma -85.3% | UACC-62 melanoma -70.8% | LOX IMVI melanoma -78.2% | SK-MEL-28 melanoma -75.3%

Oc1c(CN2CCCC2)cc(COCc2ccccc2)c2cccnc12
inactive: DU-145 prostate 30.4% | K-562 leukemia 12.2% | MALME-3M melanoma 30.8% | MDA-MB-231 breast 35.9% | RXF 393 renal 46.5% | SF-268 CNS 23.2% | SF-295 CNS 18.3% | HCT-15 colon 11.3% | HT29 colon 74.4% | SNB-75 CNS 44.9% | SNB-19 CNS 25.5% | PC-3 prostate 24.9% | SK-MEL-28 melanoma 31%
active: SF-539 CNS -5.32% | UACC-257 melanoma -16.1% | M14 melanoma -2.08% | U251 CNS 1.08% | SK-MEL-5 melanoma -11.1% | UACC-62 melanoma -19.9% | LOX IMVI melanoma 2.6%

O=C(Nc1ccccc1O)c1ccccc1Nc1ccnc(C(F)(F)F)c1
inactive: DU-145 prostate 104% | K-562 leukemia 86.2% | MALME-3M melanoma 112% | MDA-MB-231 breast 82.5% | RXF 393 renal 108% | SF-268 CNS 113% | SF-295 CNS 107% | SF-539 CNS 89.1% | UACC-257 melanoma 106% | M14 melanoma 98.6% | HCT-15 colon 104% | HT29 colon 124% | SNB-75 CNS 90.7% | SNB-19 CNS 107% | U251 CNS 102% | PC-3 prostate 94.4% | SK-MEL-5 melanoma 70.7% | UACC-62 melanoma 57.7% | LOX IMVI melanoma 89.3% | SK-MEL-28 melanoma 117%

COc1ccc(Cn2cc(C(=O)N=Nc3c(O)[nH]c4c(Cl)cccc34)nn2)cc1
inactive: DU-145 prostate 105% | K-562 leukemia 89.2% | MALME-3M melanoma 99.7% | MDA-MB-231 breast 98.5% | RXF 393 renal 109% | SF-268 CNS 94.7% | SF-295 CNS 109% | SF-539 CNS 108% | UACC-257 melanoma 92.9% | M14 melanoma 106% | HCT-15 colon 107% | HT29 colon 97% | SNB-75 CNS 82.1% | SNB-19 CNS 93.6% | U251 CNS 102% | PC-3 prostate 96.7% | SK-MEL-5 melanoma 101% | UACC-62 melanoma 102% | LOX IMVI melanoma 93.7% | SK-MEL-28 melanoma 115%

CC/C(Cc1ccccc1)=C(\c1ccc(OCCN2CCCCCC2)cc1)c1ccc(OC(=O)NCc2ccccc2)cc1
inactive: DU-145 prostate 83.2% | MALME-3M melanoma 61.3% | MDA-MB-231 breast 74.4% | RXF 393 renal 77.4% | SF-268 CNS 77.3% | SF-295 CNS 107% | SF-539 CNS 79.7% | UACC-257 melanoma 77.6% | M14 melanoma 56.3% | SNB-75 CNS 66.4% | SNB-19 CNS 72.5% | U251 CNS 49.6% | PC-3 prostate 54.8% | SK-MEL-5 melanoma 72.5% | UACC-62 melanoma 75.3% | SK-MEL-28 melanoma 87.2%
active: K-562 leukemia -11.8% | HCT-15 colon 9.25% | HT29 colon 5.23% | LOX IMVI melanoma 4.35%

Cc1ccccc1CNc1c2ccccc2nc2ccccc12
inactive: DU-145 prostate 30.6% | MALME-3M melanoma 15.2% | MDA-MB-231 breast 39.9% | SF-268 CNS 42.9% | SF-295 CNS 29.5% | UACC-257 melanoma 32.7% | M14 melanoma 13.1% | HCT-15 colon 14.6% | SNB-75 CNS 45.3% | SNB-19 CNS 27.1% | U251 CNS 21.3% | PC-3 prostate 25.6% | SK-MEL-5 melanoma 33.9% | UACC-62 melanoma 46.7% | SK-MEL-28 melanoma 58.3%
active: K-562 leukemia 5.04% | RXF 393 renal 7.78% | SF-539 CNS 3.3% | HT29 colon 8.87% | LOX IMVI melanoma 9.12%

O=c1ccc2nc(C(F)(F)F)nn(-c3ccccc3)c-2c1
inactive: DU-145 prostate 40.5% | MDA-MB-231 breast 61% | SF-268 CNS 77.4% | SF-295 CNS 91.9% | SF-539 CNS 92.8% | UACC-257 melanoma 35.6% | M14 melanoma 62.1% | SNB-75 CNS 86.5% | SNB-19 CNS 93.5% | U251 CNS 69.7% | PC-3 prostate 84.6% | SK-MEL-5 melanoma 32.7% | UACC-62 melanoma 66.4% | SK-MEL-28 melanoma 35.7%
active: K-562 leukemia -35.1% | MALME-3M melanoma -41.7% | RXF 393 renal -20.5% | HCT-15 colon -79.7% | HT29 colon -64.3% | LOX IMVI melanoma 4.3%

CS(=O)(=O)Cc1cnc(C2OCCO2)s1
inactive: DU-145 prostate 106% | K-562 leukemia 125% | MALME-3M melanoma 92.7% | MDA-MB-231 breast 109% | RXF 393 renal 116% | SF-268 CNS 93.1% | SF-295 CNS 98% | SF-539 CNS 94.7% | UACC-257 melanoma 98.8% | M14 melanoma 99.9% | HCT-15 colon 109% | HT29 colon 91.1% | SNB-75 CNS 91.2% | SNB-19 CNS 112% | U251 CNS 96.5% | PC-3 prostate 92.2% | SK-MEL-5 melanoma 97.8% | UACC-62 melanoma 106% | LOX IMVI melanoma 100% | SK-MEL-28 melanoma 105%

O=C1Nc2ccccc2C2c3cccn3-c3ccccc3N12 (stereo not given)
inactive: DU-145 prostate 94.8% | K-562 leukemia 23.9% | MALME-3M melanoma 71.7% | MDA-MB-231 breast 47.1% | RXF 393 renal 51.7% | SF-268 CNS 79% | SF-295 CNS 78.6% | SF-539 CNS 83.2% | UACC-257 melanoma 77.6% | M14 melanoma 53% | HCT-15 colon 53.9% | HT29 colon 31.7% | SNB-75 CNS 40% | SNB-19 CNS 88.9% | U251 CNS 60.2% | PC-3 prostate 66.9% | SK-MEL-5 melanoma 80% | UACC-62 melanoma 57.6% | LOX IMVI melanoma 74.2% | SK-MEL-28 melanoma 94.1%

CCNc1nc(-c2ccc(F)cc2)c(C#N)c(=O)n1C
inactive: DU-145 prostate 63.4% | K-562 leukemia 100% | MALME-3M melanoma 93% | MDA-MB-231 breast 33.6% | RXF 393 renal 44% | SF-268 CNS 58.5% | SF-295 CNS 59.7% | SF-539 CNS 59.7% | UACC-257 melanoma 102% | M14 melanoma 82.8% | HCT-15 colon 56.8% | HT29 colon 57.2% | SNB-75 CNS 37.9% | SNB-19 CNS 60.6% | U251 CNS 65.2% | PC-3 prostate 42.8% | SK-MEL-5 melanoma 57.3% | UACC-62 melanoma 44% | LOX IMVI melanoma 63.2% | SK-MEL-28 melanoma 77.5%

COc1cc2c(c(OC)c1OC)C(=O)CC(c1cccc(NC(=O)c3ccccc3Br)c1)O2 (stereo not given)
inactive: DU-145 prostate 97.1% | K-562 leukemia 70.2% | MALME-3M melanoma 105% | MDA-MB-231 breast 98.6% | RXF 393 renal 99.4% | SF-268 CNS 90.5% | SF-295 CNS 92.5% | SF-539 CNS 96.5% | UACC-257 melanoma 90.1% | M14 melanoma 97.8% | HCT-15 colon 88.6% | HT29 colon 97.1% | SNB-75 CNS 93.3% | SNB-19 CNS 95.5% | U251 CNS 91.5% | PC-3 prostate 77.9% | SK-MEL-5 melanoma 86.1% | UACC-62 melanoma 72.2% | LOX IMVI melanoma 93.4% | SK-MEL-28 melanoma 111%

COc1ccc(Nc2ncccc2NC(=O)c2cn(Cc3cccc(Oc4ccccc4)c3)nn2)cc1OC
inactive: DU-145 prostate 84% | K-562 leukemia 28.7% | MALME-3M melanoma 87.4% | MDA-MB-231 breast 67.9% | RXF 393 renal 86.3% | SF-268 CNS 61.7% | SF-295 CNS 84.2% | SF-539 CNS 95% | UACC-257 melanoma 92.4% | M14 melanoma 72.5% | HCT-15 colon 67.7% | HT29 colon 81.1% | SNB-75 CNS 76.2% | SNB-19 CNS 79.2% | U251 CNS 74.5% | PC-3 prostate 67.3% | SK-MEL-5 melanoma 45.1% | UACC-62 melanoma 57.5% | LOX IMVI melanoma 67% | SK-MEL-28 melanoma 83.4%

CN1C(=O)/C(=C/c2ccc(C(=O)Nc3ncc(Cc4ccc(F)cc4)s3)cc2)SC1=S
active: UACC-62 melanoma 9.34%
inactive: DU-145 prostate 38.8% | K-562 leukemia 44.7% | MALME-3M melanoma 47.1% | MDA-MB-231 breast 56.2% | RXF 393 renal 36.8% | SF-268 CNS 49.1% | SF-295 CNS 24.3% | SF-539 CNS 38.4% | UACC-257 melanoma 65.6% | M14 melanoma 19.6% | HCT-15 colon 22.4% | HT29 colon 29.5% | SNB-75 CNS 40.3% | SNB-19 CNS 60.5% | U251 CNS 65.2% | PC-3 prostate 52.4% | SK-MEL-5 melanoma 17.6% | LOX IMVI melanoma 15.4% | SK-MEL-28 melanoma 58%

CCN1C(=O)N(CC)C2C1NN=c1s/c(=C\c3cc4ccccc4[nH]3)c(=O)n12 (stereo not given)
active: K-562 leukemia 9.13% | SF-539 CNS -21.9% | HT29 colon 5.58% | U251 CNS 7.49% | SK-MEL-5 melanoma -5.91%
inactive: DU-145 prostate 16.4% | MALME-3M melanoma 33.4% | MDA-MB-231 breast 14.7% | RXF 393 renal 47.3% | SF-268 CNS 25.6% | SF-295 CNS 18.6% | UACC-257 melanoma 45.5% | M14 melanoma 19.8% | HCT-15 colon 12% | SNB-75 CNS 32.1% | SNB-19 CNS 45.1% | PC-3 prostate 13.2% | UACC-62 melanoma 22.2% | LOX IMVI melanoma 17.4% | SK-MEL-28 melanoma 52.2%

Reference: PubChem BioAssay (NCI)
